Data on 157 variants can be found in a collection of fitness landscapes (doi:10.1126/science.1257360).

Whole data set: some 140,000 sequences, median “enrichment ratio after two sorts for PhoP signalling” near 0, cut for the highest 2% near 11. The sample as a whole holds a higher share of the highest values than the screen did.

First the molecules themselves.
B1: PhoQ; a variant is named by its letters at X, in order, P23837 (parent)
chain: MKKLLRLFFPLSLRVRFLLATAAVVLVLSLAYGMVALIGYSVSFDKTTFRLLRGESNLFYTLAKWENNKLHVELPENIDKQSPTMTLIYDENGQLLWAQRDVPWLMKMIQPDWLKSNGFHEIEADVNDTSLLLSGDHSIQQQLQEVREDDDDAEMTHSVAVNVYPATSRMPKLTIVVVDTIPVELKSSYMVWSWFIYVLSANLLLVIPLLWVAAWWSLRPIEALAKEVRELEEHNRELLNPATTRELTSLVRNLNRLLKSERERYDKYRTTLTDLTHSLKTPLXXLQXXLRSLRSEKMSVSDAEPVMLEQISRISQQIGYYLHRASMRGGTLLSRELHPVAPLLDNLTSALNKVYQRKGVNISLDISPEISFVGEQNDFVEVMGNVLDNACKYCLEFVEISARQTDEHLYIVVEDDGPGIPLSKREVIFDRGQRVDTLRPGQGVGLAVAREITEQYEGKIVAGESMLGGARMEVIFGRQHSAPKDE

The variants in this assay derive from B1. Nature of the assay: enrichment ratio after two sorts for PhoP signalling (ratio (wild type AVST 3.29)); higher = more functional. The following applies: with PhoP (E. coli).
Take YRVI: the enrichment ratio is not above 0.25.

For ETQT, the enrichment ratio was not above 0.25.

Turning to GDCV, the enrichment ratio was 1.12. In the case of HWFI, the enrichment ratio was not above 0.25.

For the variant VAGY, the enrichment ratio was found to be 1.53. To NQGE belongs not above 0.25; to YYNI, not above 0.25; to MCMI, 4.33. To IAKS belongs not above 0.25; to NMWR, not above 0.25; to KAQY, not above 0.25. With TENK, the enrichment ratio came to 5.62. Consider TEPC, for which the enrichment ratio is not above 0.25. On to TETC, for which the enrichment ratio amounted to 24.3.

As to PWAR, the enrichment ratio was not above 0.25. SPMI: the enrichment ratio is not above 0.25. KYGE: the enrichment ratio was not above 0.25. On to KYMI, for which the enrichment ratio was not above 0.25.

On to QDFA, for which the enrichment ratio was not above 0.25. As to SRGE, the enrichment ratio is not above 0.25. To SIWI belongs not above 0.25; to SIMI, 17.4.

As for SWMI, the enrichment ratio is not above 0.25. LWMI: the enrichment ratio was not above 0.25.

STMI: the enrichment ratio worked out at 14.9.

Consider QEMI, for which the enrichment ratio is 65.2. To SIGE belongs 16.9; to WVYV, not above 0.25.

In the case of RSYE, the enrichment ratio was not above 0.25. On to DIVY, for which the enrichment ratio is not above 0.25. VANA: the enrichment ratio was not above 0.25.

Turning to RKTG, the enrichment ratio was not above 0.25. Under ECNY stands not above 0.25; under LALQ, 1.26. For AAVS, the enrichment ratio is not above 0.25.

For AKVS, the enrichment ratio amounted to 13.5. To TKVS belongs 7.5; to AIVS, 12.6. Under AHVS stands not above 0.25; under WIVS, not above 0.25; under YWKL, not above 0.25. With HFDQ, the enrichment ratio was not above 0.25. To MNQV belongs not above 0.25; to TNHI, not above 0.25.

Turning to TNVA, the enrichment ratio is not above 0.25.

Turning to TNCH, the enrichment ratio is not above 0.25. Under TNMH stands 15.7. To TNMG belongs not above 0.25. Under TNNV stands 13.4; under MNNV, not above 0.25. In the case of TNCV, the enrichment ratio worked out at 10. For TNMI, the enrichment ratio was found to be 11.7. In the case of TNQV, the enrichment ratio turned out to be 47.4. In the case of TNWR, the enrichment ratio was not above 0.25.

Regarding TTFC, the enrichment ratio was not above 0.25.

Take IGNC: the enrichment ratio was not above 0.25. To NNDF belongs not above 0.25; to KDQI, not above 0.25; to WTKG, not above 0.25. To KNQF belongs not above 0.25. In the case of FFRV, the enrichment ratio was not above 0.25. Under IYFT stands not above 0.25. Under ECCW stands not above 0.25; under SVDL, 1.56; under WHFP, not above 0.25.

Regarding TNMS, the enrichment ratio amounted to 4.8.

Consider TNIV, for which the enrichment ratio was not above 0.25. To TNMV belongs 12.6. Under STMA stands 4.9.

As to SEMA, the enrichment ratio worked out at 13.6.

Take SEGA: the enrichment ratio worked out at 12. To SRGA belongs not above 0.25. To KYGA belongs not above 0.25; to KYMA, not above 0.25; to ALVP, not above 0.25.

On to HAVN, for which the enrichment ratio is not above 0.25. As for FQPY, the enrichment ratio is not above 0.25. Regarding AESR, the enrichment ratio is 3.86. To AECL belongs 20.9; to AECD, 17; to AWCD, not above 0.25. For the variant AESI, the enrichment ratio worked out at 25.1.

Take AEPL: the enrichment ratio was not above 0.25. To AECV belongs 21.4.

On to QECD, for which the enrichment ratio was not above 0.25. As to AEWV, the enrichment ratio is not above 0.25. To AEES belongs not above 0.25; to AESH, 1.31. To AEGL belongs 1.47; to DTCP, not above 0.25. To FCNA belongs not above 0.25; to VDPQ, not above 0.25; to GHKH, not above 0.25. With IWMV, the enrichment ratio was not above 0.25.

For MRYG, the enrichment ratio was not above 0.25. With VCGI, the enrichment ratio was not above 0.25. For the variant VANS, the enrichment ratio was not above 0.25.

Consider KPRL, for which the enrichment ratio was not above 0.25. For the variant AEIF, the enrichment ratio was 18.6. For the variant AIIF, the enrichment ratio is not above 0.25. Take AECP: the enrichment ratio is not above 0.25.

Turning to AECK, the enrichment ratio was not above 0.25. With AECQ, the enrichment ratio amounted to 30.9. As to ADIF, the enrichment ratio is not above 0.25. Take AECS: the enrichment ratio was found to be 39.5.

As for AECI, the enrichment ratio is 4.88. Under AECG stands not above 0.25. To AECA belongs 42.4; to RMEF, not above 0.25; to THRH, not above 0.25. For LFGG, the enrichment ratio is not above 0.25. Turning to SVRY, the enrichment ratio is not above 0.25. Under VDCR stands not above 0.25; under PYWQ, not above 0.25; under SCCE, 13.9. Under SCWM stands not above 0.25; under SCCI, 9.92; under SCNE, not above 0.25. For the variant SCCL, the enrichment ratio is 18.7. Under SCIL stands 0.31. To SCCK belongs 14.3; to KCCQ, not above 0.25; to SCVL, 1.96. To SCCQ belongs 13.2; to SCIE, not above 0.25; to SCKQ, not above 0.25. QNII: the enrichment ratio was not above 0.25.

Take YSFC: the enrichment ratio is not above 0.25. Under QFDM stands not above 0.25; under MRHI, not above 0.25.

Turning to SCGG, the enrichment ratio was determined as 11.1.

Regarding SCGM, the enrichment ratio is 9.65. Under SCRM stands not above 0.25; under SCGL, 13.6.

Consider KCCG, for which the enrichment ratio is not above 0.25. Under SCNL stands 0.751; under SCCG, 14.3. To KYGL belongs not above 0.25; to SCTM, 17.9. Under IPCK stands not above 0.25; under NTGH, not above 0.25; under VHAE, not above 0.25. As to RFHG, the enrichment ratio is not above 0.25. On to GDAF, for which the enrichment ratio is not above 0.25. As for THIS, the enrichment ratio is not above 0.25. AITY: the enrichment ratio was determined as 3.48.

Regarding SFLI, the enrichment ratio is 0.615. As to AETY, the enrichment ratio is 16.

Turning to SSDK, the enrichment ratio is not above 0.25. Under NNTY stands not above 0.25; under SATC, 5.33. On to TMTY, for which the enrichment ratio is 12.9.

With SSLI, the enrichment ratio stood at 18.9. Under SATD stands not above 0.25; under AHTY, not above 0.25. In the case of HATY, the enrichment ratio was not above 0.25. Under SATS stands 14.2.
